Among the test systems are DU-145 prostate; K-562 leukemia; MALME-3M melanoma; MDA-MB-231 breast; RXF 393 renal; SF-268 CNS; SF-295 CNS; SF-539 CNS; UACC-257 melanoma; M14 melanoma.
Holding throughout (test): NCI-60 one-dose screen, 48 h (100 = growth as untreated, 0 = no growth, -100 = all killed)
What all share (details): 10 µM unless noted

Where “and” joins values, the source holds several entries; their conditions need not be identical. Identical values can stand only once. This is part of a sample that, as a whole, favours compounds with a hit. Of some 83,000 tested, about 20% had one in any assay.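 A percent growth of 40 corresponds to 60% growth inhibition; 0 means no net growth; -100 means all cells died. Active threshold: below 10.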 Calls of active or inactive are those of the source.

With `O=C1C2=C(Nc3cc(Cl)ccc3N2)OC1c1c[nH]c2ccc(COc3ccccc3)cc12` (stereo not given), the growth with DU-145 prostate is 73.7% (inactive); in the test on K-562 leukemia it was 79.7% (inactive); in the test on MALME-3M melanoma, 74% (inactive); with MDA-MB-231 breast it was 59.5% (inactive); with RXF 393 renal, 43.9% (inactive); in the test with SF-268 CNS, 30.4% (inactive). Also, the growth was 33.5% (inactive) with SF-295 CNS, 53.8% (inactive) in the test on SF-539 CNS, 80.3% (inactive) in the test with UACC-257 melanoma and 94.2% (inactive) with M14 melanoma.
As to `COc1cc([C@@H]2c3cc4c(cc3[C@H](O)[C@H]3COC(=O)[C@@H]23)OCO4)cc(OC)c1OC`, the growth in the test with DU-145 prostate is 27.1% (inactive) and -27.4% (active); in the test with K-562 leukemia it was 8.28% (active) and 25.4% (inactive); with MALME-3M melanoma, 7.77% (active) and 69.7% (inactive); in the test with MDA-MB-231 breast it was 36.9% (inactive) and 17.5% (inactive); in the test with RXF 393 renal, 39.6% (inactive) and 28.2% (inactive); in the test on SF-268 CNS it was 27.1% (inactive) and 24.4% (inactive). The growth with SF-295 CNS is 34.1% (inactive) and -22.3% (active); in the test on SF-539 CNS it was -30.4% (active) and -4.79% (active); with UACC-257 melanoma it was 18.6% (inactive) and 57.2% (inactive); in the test with M14 melanoma it was 9.16% (active) and -73.8% (active).
`O=C(O)C1CSCN1` (stereo not given): the growth in the test on DU-145 prostate was 116% (inactive) and 127% (inactive); in the test on K-562 leukemia, 93.5% (inactive) and 95.2% (inactive); in the test on MALME-3M melanoma, 94.1% (inactive); in the test with MDA-MB-231 breast, 107% (inactive) and 112% (inactive); with RXF 393 renal, 123% (inactive); in the test with SF-268 CNS it was 117% (inactive) and 104% (inactive). Also, the growth is 104% (inactive) and 108% (inactive) with SF-295 CNS; 121% (inactive) and 93.4% (inactive) with SF-539 CNS; 106% (inactive) and 91.6% (inactive) in the test on UACC-257 melanoma; 108% (inactive) and 99.8% (inactive) in the test on M14 melanoma.
Take `OC1CCCN(Cc2ccccc2)C1` (stereo not given): the growth was 121% (inactive) with DU-145 prostate; 111% (inactive) with K-562 leukemia; 104% (inactive) in the test with MALME-3M melanoma; 103% (inactive) with MDA-MB-231 breast; 107% (inactive) with RXF 393 renal; 102% (inactive) in the test with SF-268 CNS. Moreover, the growth in the test with SF-295 CNS was 114% (inactive); in the test on SF-539 CNS, 109% (inactive); in the test on UACC-257 melanoma it was 93.9% (inactive); in the test with M14 melanoma, 98.7% (inactive).
As for `N#Cc1c[nH]n2ccnc12`, the growth in the test on DU-145 prostate is 111% (inactive); in the test with K-562 leukemia it was 106% (inactive); in the test with MALME-3M melanoma, 106% (inactive); with MDA-MB-231 breast, 111% (inactive); in the test on RXF 393 renal, 113% (inactive); in the test with SF-268 CNS, 107% (inactive). Besides, the growth in the test on SF-295 CNS is 99.8% (inactive); with SF-539 CNS, 104% (inactive); with UACC-257 melanoma, 97.7% (inactive); with M14 melanoma, 94.9% (inactive).
For the compound `O=C(O)C#Cc1ccc(Cl)cc1`, the growth is 109% (inactive) in the test with DU-145 prostate; 88.5% (inactive) with K-562 leukemia; 104% (inactive) with MALME-3M melanoma; 100% (inactive) with MDA-MB-231 breast; 108% (inactive) in the test with RXF 393 renal; 104% (inactive) with SF-268 CNS. For the same compound, the growth was 99.7% (inactive) in the test on SF-295 CNS, 102% (inactive) in the test on SF-539 CNS, 87.3% (inactive) in the test on UACC-257 melanoma and 98.2% (inactive) in the test on M14 melanoma.
Regarding `O=[N+]([O-])c1ccc(N2CCN=N2)cc1`, the growth in the test with DU-145 prostate is 88.2% (inactive); in the test on K-562 leukemia it was 63.6% (inactive); in the test with MALME-3M melanoma, 106% (inactive); with MDA-MB-231 breast it was 80.4% (inactive); in the test on RXF 393 renal, 109% (inactive); in the test on SF-268 CNS it was 85.8% (inactive). Moreover, the growth in the test on SF-295 CNS is 97.1% (inactive); in the test on SF-539 CNS it was 93.4% (inactive); in the test with UACC-257 melanoma it was 91.5% (inactive); in the test with M14 melanoma, 82.7% (inactive).
Take `O=C(N=C1C(=O)C2(CCCCC2)C2(N=C(c3ccccc3)OC2=O)C12CCCCC2)c1ccccc1` (stereo not given): the growth in the test with DU-145 prostate was 79% (inactive); in the test on K-562 leukemia it was 54.4% (inactive); in the test with MALME-3M melanoma, 77.6% (inactive); in the test with MDA-MB-231 breast, 74.4% (inactive); with RXF 393 renal it was 69.5% (inactive); in the test with SF-268 CNS, 77.8% (inactive). For the same compound, the growth in the test with SF-295 CNS was 77.3% (inactive); in the test with SF-539 CNS, 82.3% (inactive); with UACC-257 melanoma, 67.7% (inactive); in the test with M14 melanoma, 78% (inactive).
In the case of `C/C(CC(C)C)=N/NC(N)=S`, the growth in the test with DU-145 prostate is 92.2% (inactive); in the test with K-562 leukemia, 56.2% (inactive); in the test with MALME-3M melanoma, 81.4% (inactive); in the test with MDA-MB-231 breast, 100% (inactive); in the test with RXF 393 renal, 108% (inactive); with SF-268 CNS it was 88.8% (inactive). For the same compound, the growth with SF-295 CNS is 84.3% (inactive); in the test with SF-539 CNS, 105% (inactive); in the test on UACC-257 melanoma, 74.4% (inactive); in the test on M14 melanoma, 84.4% (inactive).
Regarding `C(#CCN1CCOCC1)CCCN1CCOCC1`, the growth was 109% (inactive) and 117% (inactive) with DU-145 prostate; 114% (inactive) and 113% (inactive) in the test on K-562 leukemia; 117% (inactive) and 88.9% (inactive) in the test on MALME-3M melanoma; 96.7% (inactive) and 106% (inactive) in the test on MDA-MB-231 breast; 110% (inactive) and 119% (inactive) in the test with RXF 393 renal; 105% (inactive) and 104% (inactive) in the test with SF-268 CNS. For the same compound, the growth is 113% (inactive) and 106% (inactive) in the test on SF-295 CNS; 104% (inactive) and 91.7% (inactive) in the test with SF-539 CNS; 97.5% (inactive) and 101% (inactive) with UACC-257 melanoma; 105% (inactive) and 98% (inactive) in the test with M14 melanoma.
Turning to `COc1ccc(CCNC(=S)NN)cc1OC`, the growth in the test on DU-145 prostate was 106% (inactive); in the test on K-562 leukemia it was 101% (inactive); in the test on MALME-3M melanoma, 124% (inactive); in the test with MDA-MB-231 breast it was 114% (inactive); in the test on RXF 393 renal, 200% (inactive); with SF-268 CNS, 96% (inactive). Further, the growth with SF-295 CNS was 103% (inactive); in the test with SF-539 CNS it was 95% (inactive); with UACC-257 melanoma, 108% (inactive); in the test with M14 melanoma, 104% (inactive).

(Values after PubChem BioAssay (NCI).)
